Results on seven compounds are retold here after PubChem BioAssay (Tox21).

A short description of experiment [1]: Nuclear factor erythroid 2-related factor 2/antioxidant responsive element (Nrf2/ARE) small molecule agonists: qHTS cell viability counter screen in human keratinocytes (AID 1919968; active = well fitted curve in the direction sought with a large enough effect in the repeat runs; an effect the other way counts as inactive or inconclusive; also: nearly all actives have a fitted effect of over 55% in size). In outline:
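Measured as CellTiter-Fluor fluorescence, this readout tracks cytotoxicity in the same wells as the ARE-luciferase screen. HaCaT reporter cells (1,500/well) received compounds after a 5 h pre-incubation and were exposed for 23 h.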
Background: qHTS replaces the single test concentration by a dilution series.

Experiment [2] in a line: Nuclear factor erythroid 2-related factor 2/antioxidant responsive element (Nrf2/ARE) small molecule agonists: luciferase reporter gene qHTS assay in human keratinocytes (AID 1919969; also: nearly all actives have a fitted effect of over 35% in size; also: potency is read from the fitted curve at half-maximal effect). (In general: In a reporter assay the amount or activity of a reporter protein is the signal.)
In experiment [3] the target is Gonadotropin-releasing hormone receptor (Homo sapiens) (UniProt P30968). Briefly: Human gonadotropin-releasing hormone receptor (GnRHR) small molecule agonists, calcium flux assay in GnRHR-HEK293 cells (AID 1920063). Also: nearly all actives have a fitted effect of over 35% in size. A digest of the protocol: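 Fluorescence kinetics (480 nm excitation, 540 nm emission; 3 min, 1 s steps) report calcium mobilisation in human GnRHR-HEK293 cells in agonist mode. Dye incubation: 1 h, 37 C.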
Sequence of Gonadotropin-releasing hormone receptor (Homo sapiens) (P30968 whole entry, looked up): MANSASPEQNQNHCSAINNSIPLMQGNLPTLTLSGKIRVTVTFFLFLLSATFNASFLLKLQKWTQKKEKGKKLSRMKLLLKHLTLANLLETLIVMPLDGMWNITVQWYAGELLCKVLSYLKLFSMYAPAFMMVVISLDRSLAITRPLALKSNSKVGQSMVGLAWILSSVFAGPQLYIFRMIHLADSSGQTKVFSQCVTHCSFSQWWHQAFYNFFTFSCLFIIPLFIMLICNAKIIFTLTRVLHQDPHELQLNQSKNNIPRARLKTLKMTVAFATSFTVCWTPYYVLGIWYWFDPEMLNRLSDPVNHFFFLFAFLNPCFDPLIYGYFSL
A general note: A change in cytosolic calcium serves as a functional read-out for many receptors and channels.

Experiment [4] concerns the target KiSS-1 receptor (Homo sapiens) (UniProt Q969F8). Briefly: Human kisspeptin (KISS1R) small molecule agonists, calcium flux assay in KISS1R-HEK293 cells (AID 1920064; active = well fitted curve in the direction sought with a large enough effect in the repeat runs; an effect the other way counts as inactive or inconclusive). In outline: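 Measures KISS1R agonism through calcium-sensitive dye fluorescence in stably transfected HEK293 cells, read for 3 min after pin-tool compound delivery; 15-point titrations in triplicate.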

Experiment [5] is described as follows: p53 small molecule agonists, cell-based qHTS assay with human liver microsomes (AID 1963577). A digest of the protocol: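 Fluorescence of the beta-lactamase reporter in p53RE-bla cells, detected with LiveBLAzer substrate (2 h, room temperature, dark), served as the read-out after 16 h compound exposure at 37 C with human liver microsomes and NADPH, each 0.5 mg/mL final.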

A short description of experiment [6]: p53 small molecule agonists, cell-based qHTS assay with rat liver microsomes (AID 1963578). In outline: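 Cells carrying a p53 response element–beta-lactamase reporter were plated and rested 5 h, then dosed with compound in DMSO plus rat liver microsomes and NADPH, each at 0.5 mg/mL final. After 16 h at 37 C, LiveBLAzer substrate was added for 2 h.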
Experiment [7] in a line: p53 small molecule agonists, cell-based qHTS assay with human liver microsomes: qHTS cell viability counter screen (AID 1963579). Also: nearly all actives have a fitted effect of over 45% in size. In outline: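 Cytotoxicity counter screen: p53RE-bla, 4,000 cells/well; 5 h settle, 37 C/5% CO2; cpd + HLM 0.5 mg/mL + NADPH 0.5 mg/mL (final); 16 h, 37 C; CellTiter-Glo, 30 min RT, luminescence.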
Experiment [8] can be described thus: p53 small molecule agonists, cell-based qHTS assay with rat liver microsomes: qHTS cell viability counter screen (AID 1963580). Also: nearly all actives have a fitted effect of over 45% in size. A digest of the protocol:
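In HCT-116 cells carrying a p53 response element-bla reporter, compounds were metabolically activated in situ by rat liver microsomes with NADPH over 16 h. Cell ATP content then served as the cytotoxicity measure.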

Experiment [9] can be described thus: p53 small molecule agonists, cell-based qHTS assay: qHTS cell viability counter screen (AID 1963581). Also: nearly all actives have a fitted effect of over 45% in size. A digest of the protocol:
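In the same plates used for the p53 bla reporter, HCT-116 cells given compounds for 16 h at 37 C received CellTiter-Glo; luminescence was recorded 30 min later at room temperature.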

Experiment [10] in a line: p53 small molecule agonists, cell-based qHTS assay (AID 1963582; active = well fitted activation curve with a large enough effect in the signal ratio in the repeat runs, not every such curve was filed as active; the % refers to the signal ratio). A digest of the protocol:
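Compounds are pin-transferred in DMSO onto p53RE-bla cells and incubated 16 h at 37 C. The B/G FRET beta-lactamase substrate is then applied for 2 h at RT and fluorescence recorded.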

The target in experiment [11] is 5-hydroxytryptamine receptor 2A (Homo sapiens) (UniProt P28223). Briefly: 5-hydroxytryptamine receptor 2A (HTR2A) small molecule antagonists, cell-based qHTS assay (AID 1963586). Also: nearly all actives have a fitted effect of over 45% in size. Also: potency is read from the fitted curve at half-maximal effect. In outline:
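Antagonist-mode intracellular calcium assay: DOI (4 nM) added after 5 min compound pre-incubation at room temperature to dye-loaded HTR2A-CHO cells. Fluorescence followed for 3 min, sampled every second.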

Experiment [12] shares this target. In words: 5-hydroxytryptamine receptor 2A (HTR2A) small molecule agonists, cell-based qHTS assay (AID 1963587). Also: nearly all actives have a fitted effect of over 30% in size. Also: potency is read from the fitted curve at half-maximal effect. In outline: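 HTR2A-CHO cells, plated 18 h at 37 C/5% CO2, dye-loaded 1 h at 37 C; compounds in DMSO added by pin tool (agonist mode). Intracellular calcium flux read as kinetic fluorescence on FDSS over 2 min at 1 s intervals.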
Experiment [13] has as its target Muscarinic acetylcholine receptor M1 (Homo sapiens) (UniProt P11229). Briefly: Cholinergic receptor muscarinic 1 (CHRM1) small molecule antagonists, cell-based qHTS assay (AID 1963588). Also: nearly all actives have a fitted effect of over 40% in size. A digest of the protocol: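 CHRM1-CHO calcium-flux assay, antagonist mode. Cells were seeded 18 h, dye-loaded 1 h at 37 C and given compound for 5 min at RT, then acetylcholine was added at 50nM. FDSS fluorescence was read 3 min; 15 concentrations, three runs.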

The target is the same in experiment [14]. In words: Cholinergic receptor muscarinic 1 (CHRM1) small molecule agonists, cell-based qHTS assay (AID 1963589). Also: nearly all actives have a fitted effect of over 35% in size. In outline:
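Each compound was tested at 15 concentrations across three independent runs on dye-loaded CHO cells stably expressing human CHRM1, reading intracellular calcium fluorescence kinetically at 1 sec intervals.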

Experiment [15] can be described thus: cAMP Responsive Elements (CRE) small molecule agonists, cell-based qHTS assay (AID 1963590). A digest of the protocol:
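Cell line: CRE-bla HEK 293T; medium DMEM/10% dialyzed FBS/0.1 mM NEAA/1 mM pyruvate/25 mM HEPES; 3 h compound exposure; beta-lactamase FRET readout after 2 h substrate loading at RT.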

The nature of experiment [16]: cAMP Responsive Elements (CRE) small molecule antagonists, cell-based qHTS assay (AID 1963591; active = well fitted inhibition curve with a large enough effect in the signal ratio in the repeat runs, not every such curve was filed as active; the % refers to the signal ratio). In outline:
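Inhibition of NKH477-driven (0.25 uM final) CRE-beta-lactamase signal in HEK293T cells, 3 h compound exposure at 37 °C, detected by FRET substrate fluorescence.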

The target in experiment [17] is Beta-2 adrenergic receptor (Homo sapiens) (UniProt P07550). Briefly: Adrenergic beta2 receptor (ADRB2) small molecule antagonists, cell-based qHTS assay (AID 1963592). Also: series mostly up to about 92 µM; nearly all actives have a fitted effect of over 50% in size. In outline: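 Cells (CHO, stable ADRB2 overexpression) incubated 18-20hr at 37C; compounds added from DMSO; agonist mix (1nM isoproterenol, 100uM IBMX, 25uM Ro-20-1724) added; 0.5hr RT; d2-cAMP and anti-cAMP-cryptate added; 1hr RT; 665/615 nm read.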
Sequence of Beta-2 adrenergic receptor (Homo sapiens) (P07550 whole entry, looked up): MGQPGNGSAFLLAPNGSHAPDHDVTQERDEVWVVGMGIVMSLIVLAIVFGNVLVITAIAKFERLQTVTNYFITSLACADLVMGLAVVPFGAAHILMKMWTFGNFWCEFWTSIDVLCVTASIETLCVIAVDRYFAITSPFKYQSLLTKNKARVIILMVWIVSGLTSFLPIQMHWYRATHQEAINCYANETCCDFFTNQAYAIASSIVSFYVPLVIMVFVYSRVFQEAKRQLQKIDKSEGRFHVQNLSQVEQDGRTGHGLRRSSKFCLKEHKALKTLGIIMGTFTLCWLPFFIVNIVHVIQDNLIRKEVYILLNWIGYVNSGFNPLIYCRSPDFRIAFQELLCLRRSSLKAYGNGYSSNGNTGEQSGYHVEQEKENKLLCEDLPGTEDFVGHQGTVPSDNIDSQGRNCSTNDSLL

For experiment [18] the target is unchanged. Briefly: Adrenergic beta2 receptor (ADRB2) small molecule agonists, cell-based qHTS assay (AID 1963593).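 Also: CHO cells stably overexpressing human ADRB2.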 A digest of the protocol: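 CHO cells stably over-expressing ADRB2 were plated overnight at 37C, then dosed with compounds plus a stimulation mix containing 100uM IBMX and 25uM Ro-20-1724 for 0.5hr at room temperature. cAMP was measured by HTRF competition, 1hr.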

Experiment [19] deals with D(2) dopamine receptor (Homo sapiens) (UniProt P14416). Briefly: Dopamine D2 receptor (DRD2) small molecule agonists, cell-based qHTS assay (AID 1963594). Also: nearly all actives have a fitted effect of over 35% in size. In outline:
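HEK293 cells stably expressing DRD2 were cultured 24 h at 37 C, then given Ro20-1724 (0.1 mM final) and compounds for 10 min at room temperature. NKH477 (200nM) was then added for 30 min. cAMP was read by HTRF.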

Experiment [20] shares this target. In words: Dopamine D2 receptor (DRD2) small molecule antagonists, cell-based qHTS assay (AID 1963595; active = well fitted inhibition curve with a large enough effect in the signal ratio in the repeat runs, with a control signal flat; the % refers to the signal ratio). In outline: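 Stable D2 receptor HEK293 line, 24 h after seeding. Compound preincubated 10 min, then quinpirole (12 nM) with forskolin analogue NKH477 (200 nM), 30 min, room temperature. Detection by time-resolved FRET of cAMP.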

Where “and” joins values, the source holds several entries; their conditions need not be identical. Equal values may be shown once. Records with an inconclusive call do not appear. A structure can be active in one record and inactive in another. Calls of active or inactive are those of the source. Unless noted, calls follow the shape of the full dose curve.

Sequence of KiSS-1 receptor (Homo sapiens) (Q969F8 whole entry, looked up): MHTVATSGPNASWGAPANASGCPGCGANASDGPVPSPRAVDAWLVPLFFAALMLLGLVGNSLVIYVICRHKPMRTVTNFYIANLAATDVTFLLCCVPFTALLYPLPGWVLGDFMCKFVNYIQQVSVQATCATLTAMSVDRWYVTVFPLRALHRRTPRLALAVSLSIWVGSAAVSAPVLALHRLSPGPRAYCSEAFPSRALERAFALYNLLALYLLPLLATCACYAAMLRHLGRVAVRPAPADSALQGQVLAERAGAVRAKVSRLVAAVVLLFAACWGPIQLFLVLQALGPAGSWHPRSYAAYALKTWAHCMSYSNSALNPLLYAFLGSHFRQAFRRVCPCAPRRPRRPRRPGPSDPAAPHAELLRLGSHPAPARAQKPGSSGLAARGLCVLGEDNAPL
Sequence of Muscarinic acetylcholine receptor M1 (Homo sapiens) (P11229 whole entry, looked up): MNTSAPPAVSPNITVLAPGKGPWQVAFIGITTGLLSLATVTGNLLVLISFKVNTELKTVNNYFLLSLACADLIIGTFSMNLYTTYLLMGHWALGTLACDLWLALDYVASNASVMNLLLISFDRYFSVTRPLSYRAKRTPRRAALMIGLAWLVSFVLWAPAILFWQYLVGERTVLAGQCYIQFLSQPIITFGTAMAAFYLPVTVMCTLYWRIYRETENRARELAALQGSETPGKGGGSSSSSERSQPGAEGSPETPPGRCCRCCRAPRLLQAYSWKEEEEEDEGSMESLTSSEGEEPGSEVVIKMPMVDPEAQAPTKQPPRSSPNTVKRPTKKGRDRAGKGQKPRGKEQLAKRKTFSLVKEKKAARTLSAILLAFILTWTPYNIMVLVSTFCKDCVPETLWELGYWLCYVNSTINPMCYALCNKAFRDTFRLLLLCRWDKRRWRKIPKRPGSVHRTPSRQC
Sequence of D(2) dopamine receptor (Homo sapiens) (P14416 whole entry, looked up): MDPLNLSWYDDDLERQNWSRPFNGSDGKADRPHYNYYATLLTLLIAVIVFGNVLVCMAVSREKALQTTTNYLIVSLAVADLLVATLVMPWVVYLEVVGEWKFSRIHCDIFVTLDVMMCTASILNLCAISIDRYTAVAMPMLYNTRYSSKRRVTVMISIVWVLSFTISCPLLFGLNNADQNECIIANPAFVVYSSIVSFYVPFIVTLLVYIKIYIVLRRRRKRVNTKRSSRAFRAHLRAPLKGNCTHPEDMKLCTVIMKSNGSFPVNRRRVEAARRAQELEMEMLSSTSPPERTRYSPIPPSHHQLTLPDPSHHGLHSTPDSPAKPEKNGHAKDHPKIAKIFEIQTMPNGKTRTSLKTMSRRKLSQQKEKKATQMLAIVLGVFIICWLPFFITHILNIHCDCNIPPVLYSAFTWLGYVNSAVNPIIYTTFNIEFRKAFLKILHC
Sequence of 5-hydroxytryptamine receptor 2A (Homo sapiens) (P28223 whole entry, looked up): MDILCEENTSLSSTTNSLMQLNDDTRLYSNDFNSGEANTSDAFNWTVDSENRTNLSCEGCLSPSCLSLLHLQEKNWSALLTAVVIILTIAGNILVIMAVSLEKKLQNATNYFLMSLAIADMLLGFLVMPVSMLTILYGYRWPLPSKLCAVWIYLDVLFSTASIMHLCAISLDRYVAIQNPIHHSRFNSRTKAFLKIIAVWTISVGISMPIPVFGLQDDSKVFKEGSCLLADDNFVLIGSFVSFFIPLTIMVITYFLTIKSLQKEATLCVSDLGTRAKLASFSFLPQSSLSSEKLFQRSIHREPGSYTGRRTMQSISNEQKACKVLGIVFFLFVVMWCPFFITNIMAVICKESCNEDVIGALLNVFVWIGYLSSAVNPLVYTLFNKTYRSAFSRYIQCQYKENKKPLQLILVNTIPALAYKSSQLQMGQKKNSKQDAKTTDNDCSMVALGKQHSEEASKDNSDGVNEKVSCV

Take `CCC(C)(C#N)N=NC(C)(C#N)CC` (stereo not drawn): the Potency result in experiment [1], in experiment [2], in [3], in experiment [4], in experiment [5] and in experiment [6] was “inactive” throughout. Also, the Potency entry in experiment [7], in experiment [8], in [9], in experiment [10], in [11] and in experiment [12] was “inactive” in each case. The Potency entry in experiment [13], in experiment [14], in experiment [15], in experiment [16], in experiment [17] and in [18] was “inactive” in each case. The Potency result in experiment [19] and in experiment [20] was “inactive” in each case.
Consider `NCCc1ccc(O)cc1`, for which the Potency entry in [1], in experiment [3], in experiment [4], in experiment [5], in [6] and in experiment [7] was “inactive” each time. Also, the Potency result in experiment [8], in experiment [10], in [13], in experiment [14], in experiment [15] and in [16] was “inactive” in each case. Further, the Potency result in experiment [17], in [18], in experiment [19] and in experiment [20] was “inactive” each time. The Potency in [2] was 29.8 µM (active); in experiment [11] it was 4.17 µM (active) and inactive; in experiment [12], 5.45 µM (active) and 8.49 µM (active).
With `CCCCCCCCCCCCBr`, the Potency entry in [1], in experiment [2], in [3], in experiment [4], in [5] and in experiment [6] was “inactive” each time. In addition, the Potency entry in [7], in experiment [8], in experiment [9], in experiment [11], in experiment [12] and in [13] was “inactive” each time. Besides, the Potency result in experiment [14], in [15], in experiment [16], in experiment [17], in [18] and in experiment [19] was “inactive” in each case. The Potency result in experiment [20] was “inactive”.
As for `COC(=O)c1cncn1C(C)c1ccccc1` (stereo not drawn), the Potency result in [1], in [2], in [3], in experiment [4], in experiment [5] and in [6] was “inactive” each time. Besides, the Potency result in experiment [9], in experiment [10], in [11], in experiment [12], in experiment [13] and in experiment [14] was “inactive” each time. For the same compound, the Potency entry in [15], in experiment [16], in experiment [17], in [18], in [19] and in [20] was “inactive” each time.
Take `S=C=S`: the Potency result in [1], in experiment [2], in experiment [3], in [4], in [5] and in experiment [6] was “inactive” in each case. In addition, the Potency result in experiment [7], in experiment [8], in experiment [9], in experiment [10], in experiment [11] and in experiment [12] was “inactive” throughout. Further, the Potency entry in experiment [13], in experiment [15], in experiment [16], in [17], in experiment [19] and in [20] was “inactive” in each case.
In the case of `O=C(O)CC[N+](=O)[O-]`, the Potency result in experiment [1], in experiment [2], in experiment [3], in [4], in experiment [5] and in [7] was “inactive” in each case. For the same compound, the Potency entry in experiment [8], in experiment [9], in [10], in experiment [11], in experiment [12] and in experiment [13] was “inactive” in each case. Moreover, the Potency entry in experiment [14], in experiment [15], in experiment [16], in experiment [18], in experiment [19] and in experiment [20] was “inactive” throughout.
In the case of `CCN(N=O)C(N)=O`, the Potency entry in experiment [1], in experiment [2], in experiment [3], in experiment [4], in [5] and in experiment [6] was “inactive” each time. The Potency result in [7], in experiment [8], in experiment [9], in experiment [10], in experiment [12] and in experiment [13] was “inactive” in each case. In addition, the Potency result in experiment [15], in [17], in experiment [18] and in [19] was “inactive” each time.
